For 22 molecules, AC50 and outcome results are on record in PubChem BioAssay (EPA / NIEHS).

SMILES strings stand for the structures. Results filed as inconclusive are left out. The source holds several records for some structures; these can differ, active in one and inactive in another. Activity calls are given as the source filed them. How the source made its calls, unless noted: active means hit-call score of the fitted dose curve at least 0.9, where 1 is the maximum; inconclusive means response in the unintended direction; inactive means score below 0.9.

Read-out in assay [1]: Cellular tumor antigen p53 (Homo sapiens) (UniProt P04637)
Put plainly: LTEA_HepaRG_TP53: Life Technologies and Expression Analysis (LTEA) Assay for Tumor Protein P53 (TP53) using HepaRG (AID 2283537; active means hit-call score of the fitted dose curve at least 0.9, where 1 is the maximum; inactive means score below 0.9). The settings on record: mRNA level, 48 h; actives raise or lower the signal. A digest of the protocol: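 Gain or loss of TP53 mRNA signal is scored relative to 0.5% DMSO after 48 h chemical treatment of HepaRG liver cells, tested in duplicate at eight half-log concentrations up to 100 uM.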

Read-out in assay [2]: UDP glucuronosyltransferase (UGT1A1), UGT1A1 (gene 54658)
Put plainly: LTEA_HepaRG_UGT1A1: Life Technologies and Expression Analysis (LTEA) Assay for UDP glucuronosyltransferase (UGT1A1) using HepaRG (AID 2283538; active means hit-call score of the fitted dose curve at least 0.9, where 1 is the maximum; inactive means score below 0.9). Conditions: mRNA level, 48 h; actives raise or lower the signal. In a few lines:
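Cells are plated, cultured 48 h, switched to serum-free induction medium, then dosed 48 h at eight concentrations (max 100 uM, 0.5% DMSO). RNA is isolated and UGT1A1 expression measured by qRT-PCR; changes versus DMSO are fitted in both directions.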

Read-out in assay [3]: UDP glucuronosyltransferase (UGT1A6), UGT1A6 (gene 54578)
Nature of the assay: LTEA_HepaRG_UGT1A6: Life Technologies and Expression Analysis (LTEA) Assay for UDP glucuronosyltransferase (UGT1A6) using HepaRG (AID 2283539; active means hit-call score of the fitted dose curve at least 0.9, where 1 is the maximum; inactive means score below 0.9). Conditions: mRNA level, 48 h; actives raise or lower the signal. A digest of the protocol: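 Human HepaRG cells were dosed for 48 h in serum-free induction medium with 0.5% DMSO vehicle, eight-point half-log series from 100 uM, in duplicate. UGT1A6 mRNA was measured by qRT-PCR, normalized to ACTB, GAPDH, POLR2A, and fitted bidirectionally against DMSO.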

Read-out in assay [4]: X-box binding protein 1 (XBP1), XBP1 (gene 7494)
Put plainly: LTEA_HepaRG_XBP1: Life Technologies and Expression Analysis (LTEA) Assay for X-box binding protein 1 (XBP1) using HepaRG (AID 2283540; active means hit-call score of the fitted dose curve at least 0.9, where 1 is the maximum; inactive means score below 0.9). Conditions: mRNA level, 48 h; actives raise or lower the signal. A digest of the protocol: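 Differentiated human HepaRG cells in serum-free induction medium were exposed in duplicate for 48 h to eight half-log concentrations up to 100 uM in 0.5% DMSO. XBP1 mRNA was quantified by qRT-PCR, normalised to ACTB, GAPDH and POLR2A, with bidirectional fitting against DMSO.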

A short description of assay [5]: LTEA_HepaRG_LDH_cytotoxicity: Cytotoxicity Assessment in the Life Technologies and Expression Analysis (LTEA) Assay (AID 2283563).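 On AC50: LDH activity released into spent culture medium as a marker of cell death.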 A digest of the protocol:
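Differentiated human HepaRG cells, plated 48 h beforehand, were switched to serum-free induction medium and exposed for 48 h to eight half-log concentrations (top 100 uM) in 0.5% DMSO. LDH was measured in spent medium; activity was fitted relative to DMSO vehicle.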

Assay [6] can be described thus: ATG_XTT_Cytotoxicity: Cytotoxicity Assessment in the Attagene TRANS-FACTORIAL HepG2 Assay (AID 2283584). In a few lines: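 HepG2 human liver cells, transiently transfected with multiple GAL4-UAS reporter units, were dosed and read at 24 h by XTT as cell number. Loss of signal was fitted relative to DMSO negative control baseline.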
The nature of assay [7]: TOX21_p53_BLA_p2_viability: Viability Assessment in the Tox21 HCT-116 p53 Agonism Beta-lactamase Assay, Phase 2 (AID 2283591).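 Further: compound exposure lasted 16 h at 37 °C; actives lower the ATP signal meaning cytotoxicity.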 A digest of the protocol: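 HCT116 p53-bla cells, 4000/well, dosed after 5 h plating (217-fold dilution of DMSO stocks) and incubated 16 h at 37C. Viability taken as cellular ATP by CellTiter-Glo luminescence after 30 min RT; signal loss marks cytotoxicity.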

In assay [8] the target is Cellular tumor antigen p53 (Homo sapiens) (UniProt P04637). Nature of the assay: TOX21_p53_BLA_p2_ratio: Tox21 HCT-116 p53 Agonism Beta-lactamase Assay, Ratio, Phase 2 (AID 2283592). In a few lines:
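Ratio endpoint: beta-lactamase cleavage of CCF4-AM, blue (460 nm) over green (530 nm). HCT116 reporter line; 16 h treatment, 37C; substrate 2 h RT.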

A short description of assay [9]: TOX21_p53_BLA_p3_viability: Viability Assessment in the Tox21 HCT-116 p53 Agonism Beta-lactamase Assay, Phase 3 (AID 2283593).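 Further: cells exposed to compound for 16 h before reading.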 A digest of the protocol: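 HCT116 cells, 4000/well, dosed 5 h after plating by pin transfer (217-fold dilution from DMSO stock) and incubated 16 h at 37C, 5% CO2. Viability read as ATP luminescence with CellTiter-Glo after 30 min at room temperature.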

Assay [10] deals with Cellular tumor antigen p53 (Homo sapiens) (UniProt P04637). Put plainly: TOX21_p53_BLA_p3_ratio: Tox21 HCT-116 p53 Agonism Beta-lactamase Assay, Ratio, Phase 3 (AID 2283596). In a few lines:
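Cells were seeded at 4000/well, rested 5 h at 37C, then dosed with DMSO compound solutions (217-fold dilution) for 16 h. CCF4-AM substrate was loaded for 2 h at room temperature, and the 460/530 nm emission ratio was fitted for gain of signal versus DMSO.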

Sequence of Cellular tumor antigen p53 (Homo sapiens) (P04637 whole entry, looked up): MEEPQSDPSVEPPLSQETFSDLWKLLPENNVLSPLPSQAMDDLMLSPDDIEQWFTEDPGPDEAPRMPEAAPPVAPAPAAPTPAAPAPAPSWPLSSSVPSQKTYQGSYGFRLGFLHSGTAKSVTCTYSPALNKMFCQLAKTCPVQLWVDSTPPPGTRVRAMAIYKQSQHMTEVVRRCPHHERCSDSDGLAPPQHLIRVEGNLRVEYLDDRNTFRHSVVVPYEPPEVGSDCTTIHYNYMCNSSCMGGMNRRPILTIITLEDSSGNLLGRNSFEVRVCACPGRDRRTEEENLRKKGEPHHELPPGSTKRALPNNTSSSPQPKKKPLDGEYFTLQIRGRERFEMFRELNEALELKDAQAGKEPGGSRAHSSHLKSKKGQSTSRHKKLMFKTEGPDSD

What is called AC50 is the concentration giving half of the maximal activity seen. On to `Nc1ccc2c(c1)C(=O)c1ccccc1C2=O`, for which the AC50 in assay [1] was 18.2 µM (active); in assay [2] it was 7.74 µM (active); in assay [4], 10.3 µM (active). In addition, the result in assay [3], in assay [5], in assay [6], in assay [7], in assay [8] and in assay [9] was inactive.

Regarding `CC1(C)CC(N=C=O)CC(C)(CN=C=O)C1` (centres undefined), the result in assay [1], in [2], in assay [3], in [4], in assay [5] and in assay [6] was inactive. Besides, the result in assay [8], in assay [9] and in assay [10] was inactive.

As to `CCCCCCCCCCCC(=O)OC`, the call in [1], in assay [2], in assay [3], in [4], in assay [5] and in [6] was inactive. In addition, the result in [7], in [8] and in assay [9] was inactive.

`CC(=O)C(C)=CC1C(C)=CCCC1(C)C` (centres undefined): the outcome in [1], in assay [2], in [3], in [4], in assay [5] and in assay [6] was inactive. Also, the result in assay [7], in assay [8] and in [9] was inactive.

`Cc1cccc(C)c1O`: the outcome in [1], in assay [2], in [3], in assay [4], in assay [5] and in assay [6] was inactive. Moreover, the result in assay [7], in assay [8], in assay [9] and in [10] was inactive.

Consider `O=C(O)CCCCC(=O)O`, for which the molecule was classed as inactive in [1], in assay [2], in [3], in [4], in [5] and in [6]. The call in assay [7], in [8] and in assay [9] was inactive.

Take `Cc1ccc(C)c(C)c1`: the molecule was classed as inactive in [1], in assay [2], in assay [3], in [4], in assay [5] and in [6]. Also, the molecule was classed as inactive in assay [7], in assay [8], in assay [9] and in assay [10].

For `CC(=O)OCCOCCOCCOC(C)=O`, the molecule was called inactive in assay [1], in assay [2], in assay [3], in assay [4], in assay [5] and in [6]. Besides, the molecule was classed as inactive in [7], in assay [8], in assay [9] and in assay [10].

For `Nc1ccccc1N`, the AC50 was 50 µM (active) in [1]; 85 µM (active) in [2]; 75.8 µM (active) in assay [3]; 88.2 µM (active) in assay [4]; 68.6 µM (active) in assay [5]. Further, the molecule was classed as inactive in assay [7], in [8] and in assay [9].

Consider `COC(=O)c1ccc(O)cc1`, for which the molecule was classed as inactive in [1], in assay [2], in [3], in assay [4], in assay [5] and in [6]. Besides, the call in assay [7], in [8], in assay [9] and in assay [10] was inactive.

Turning to `Cc1ccc(Cl)cc1`, the molecule was classed as inactive in [1], in assay [2], in assay [3], in assay [4], in assay [5] and in [6]. For the same molecule, the molecule was called inactive in [7], in assay [8] and in assay [10].

With `CC(CO)OC(C)CO` (centres undefined) (tested in a mixture with another compound), the molecule was called inactive in assay [1], in assay [2], in assay [3], in [4], in assay [5] and in assay [6].

For `FC(F)(F)C(F)(F)C(F)(F)C(F)(F)C(F)(F)C(F)(F)CCI`, the result in assay [1], in assay [2], in [3], in assay [4], in [5] and in assay [6] was inactive. The outcome in assay [8] and in assay [9] was inactive.

On to `O=C(O)Cc1ccccc1Nc1c(Cl)cccc1Cl`, for which the molecule was classed as inactive in assay [1], in assay [3], in assay [4], in assay [5], in assay [6] and in assay [7]. Also, the result in assay [8] and in assay [9] was inactive. Also, the figures for the AC50 in assay [2] and in assay [8] were 6.2 µM (active) and 68.9 µM (active), respectively.

With `Nc1ccc(S(=O)(=O)c2ccc(N)cc2)cc1`, the call in [1], in assay [2], in assay [3], in assay [4], in assay [5] and in assay [6] was inactive. The molecule was classed as inactive in [7], in assay [8], in assay [9] and in [10].

As to `OC[C@@H](O)[C@@H](O)[C@H](O)[C@H](O)CO`, the call in [1], in assay [2], in assay [3], in assay [4], in assay [5] and in assay [6] was inactive. The call in assay [7], in assay [8], in [9] and in assay [10] was inactive.

For the molecule `CC(=O)Oc1ccccc1C(=O)O`, the molecule was classed as inactive in assay [1], in assay [2], in assay [3], in assay [4], in [5] and in assay [7]. In addition, the outcome in assay [8] and in assay [9] was inactive.

Turning to `CCCCCC(=O)O`, the result in assay [1], in assay [2], in [3], in [4], in assay [5] and in assay [6] was inactive. The result in assay [7], in assay [8], in [9] and in assay [10] was inactive.

On to `CC1=C(/C=C/C(C)=C/C=C/C(C)=C/CO)C(C)(C)CCC1`, for which the molecule was called inactive in assay [1], in assay [3], in [4], in [5], in assay [6] and in assay [7]. Further, the outcome in [8] and in assay [9] was inactive. In addition, the half-maximal activity concentration (AC50) in [2] is 41.5 µM (active).

As for `CCCCCCCCCCO`, the call in assay [1], in assay [2], in assay [3], in assay [4], in [5] and in [6] was inactive. Moreover, the molecule was classed as inactive in assay [7], in assay [8] and in assay [10].

With `CCOc1ccc2c(c1)C(C)=CC(C)(C)N2`, the call in [1], in assay [3], in [4], in [5], in assay [7] and in assay [8] was inactive. Moreover, the molecule was called inactive in [9]. The AC50 in [2] was 1.61 µM (active).

For the molecule `CCNc1cccc(C)c1`, the call in [1], in [2], in assay [3], in [4], in [5] and in [6] was inactive. Also, the molecule was called inactive in assay [7], in assay [8] and in assay [9].
